# Source: PubChem BioAssay
# Lassa entry inh: Lassa virus entry inhibition | Potency, µM (highest dose often 37.9 µM), for inactives: at the highest dose activity change, negative = inhibition, hits mostly inhibitors | AID 540256 | Lassa virus pseudotype entry inhibition, cell reporter | 300,000 tested, 1.2% active; calls by dose curve; tested in HEK293 cells; also: nearly all actives have a fitted effect of over 50% in size
# HCV inhibitor: blocks hepatitis C virus. Huh7.5.1 HCVcc-Cre infection, luciferase reporter, 44 h. Potency, µM (doses to about 41.8 µM), for the others: at the top dose activity change, negative = inhibition, most hits filed as inhibitors. 340,000 tested, 3.4% active; active = well fitted inhibition curve with a large enough effect; inconclusive = small, poorly fitted or top-dose-only effect, or another doubt; inactive = no such curve, though single readings can be large or run the other way
#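 Cells seeded at 1,000/well and cultured 4 h, then compounds added followed by HCVcc-Cre virus (~0.5 moi). After 44 h further culture, luciferase substrate was added, plates held 15 min at room temperature, and luminescence read for 15 sec.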
# MARV entry inh: Marburg virus entry inhibition; 300,000 tested, 1.8% active; AID 540276; Marburg virus pseudotyped entry inhibition, cell reporter; Potency, µM (top dose mostly 37.8 µM), for inactives: top-dose activity change, negative = inhibition, most hits filed as inhibitors; calls by dose curve; tested in HEK293 cells
# Vaccinia mCherry: vaccinia inhibition (mCherry reporter); Potency, µM (doses to about 36.5 µM), for the others: at the highest dose activity change, negative = inhibition, usual class: inhibitors; 310,000 tested, 0.63% active; AID 720579; Vaccinia virus mCherry reporter infection, fluorescence; calls by dose curve; tested in A549 cells; also: nearly all actives have a fitted effect of over 35% in size
# Vaccinia Venus: vaccinia inhibition (Venus reporter); Potency, µM (top dose mostly 36.5 µM), for inactives: top-dose activity change, negative = inhibition, usual class: inhibitors; 330,000 tested, 0.46% active; Vaccinia virus Venus reporter expression, fluorescence; calls by dose curve; tested in A549 cells; also: nearly all actives have a fitted effect of over 30% in size
# Starred values were filed as active, the others as inactive; i = inactive; u = inconclusive; x = no result shown; + = active, no number; ! = not confirmed by another sample; [ ] = remark or other dose. A selection: hits, their analogues and other compounds. The true share with any hit is near 4.6%. % is scaled to controls: 0 for no effect and ±100 for the full control effect; potency is read from the fitted curve at half-maximal effect.
SMILES,Lassa entry inh,HCV inhibitor,MARV entry inh,Vaccinia mCherry,Vaccinia Venus
CCc1cccc(NC(=O)CCn2nc(C)cc2C)c1,24%[46.1 µM],x,x,1%,-4%
Cc1ccccc1CNC(=O)C(C)n1nc(C)n2c(cc3occc32)c1=O (stereo unspecified),x,x,4%[46.1 µM],-8%,-17%
CCOC(=O)c1c(NC(=O)COC)sc(C(C)=O)c1C,-8%,28µM*,3%,-19%,-11%
COc1ccc(-c2nc(C(=O)NCCCN3CCOCC3)cc3c2[nH]c2ccccc23)cc1OC,x,13µM*,x,-21%,-17%
COC(=O)c1cc2oc3ccccc3c2n1CC(=O)Nc1ccc(C)cc1Cl,x,x,-14%[46.1 µM],-22%,-14%
CCOC(=O)Cn1c(S(=O)(=O)Cc2ccccc2Cl)nc(-c2ccccc2)c1-c1ccccc1,12µM*,8%,5.2µM*,x,x
C#CCOCCOCCOCCNc1nc(N2CCN(C(=O)CCCCCCCCCCNC(=O)[C@@H](CCSC)n3cc(CCO)nn3)CC2)nc(N2CCN(C(=O)CCCCCCCCCCNC(=O)[C@H]([C@@H](C)CC)n3cc(CCCCCN)nn3)CC2)n1,x,u,x,-18%,10µM*
Cc1c(C)c2cc(Cl)c(O)c(CN3CCC[C@@H](C)C3)c2oc1=O,x,x,0%,x,x
Cc1cn([C@H]2C[C@H](O)[C@@H](CCC(=O)NCc3ccccc3)O2)c(=O)[nH]c1=O,x,3.5µM*,x,+,u
CCN(CC)CCCn1c2c(c(SCC(=O)N3CCCc4ccccc43)nc1=O)CCC2,7%,-10%,u,i,-17%
Cc1cc(Cl)ccc1OCC(=O)Nc1ccccc1N1CCOCC1,8.9µM*,u,u,-24%,-27%
COc1cc(C(=O)NCCOc2cc(C)ccc2C(C)C)cc(OC)c1OC,2.8µM*,2.8µM*,3.2µM*,-10%,-29%
CCOC(=O)C1CCN(C(=O)COc2ccc(N(C)S(=O)(=O)c3cccs3)cc2)CC1,-3%,21%,7%,x,-13%
C=CCn1c(=O)c2ccccc2n2c(SCC(=O)Nc3sc(C(=O)N(CC)CC)c(C)c3C(=O)OCC)nnc12,-28%,6.3µM*!,u,x,x
Cc1ccccc1NS(=O)(=O)c1cc(C(=O)N2CCCC2)ccc1C,16%,6%,-2%,x,-19%
Cc1ccc(CN2CCN(C3CCN(C(=O)c4ccc(C)cc4)CC3)C(=O)C2=O)cc1,14%[46.1 µM],x,x,-1%,-4%
COc1ccc2nc3cc(Cl)ccc3c(Nc3cc(C(C)C)c(O)cc3C)c2c1,u,11µM*,11µM*,u,u
Cc1ncc([N+](=O)[O-])n1CC(C)O (stereo unspecified),x,2.8µM*,x,-3%,-8%
Cc1[nH]n(-c2ccccc2)c(=O)c1/C=N/NC(=O)c1cccc(F)c1,x,11µM*,x,x,x
CCN(CC)S(=O)(=O)c1ccc2c(c1)c(=O)c(C(=O)NCc1ccc3c(c1)OCO3)cn2C,4%,1%[0.335 µM],13%,x,x
O=[N+]([O-])c1cccc(N=Nc2ccc(O)cc2O)c1,u,1.8µM*,2.8µM*,u,u
CCn1cc(C(=O)NCCc2ccc(OC)c(OC)c2)c(=O)c2cc(S(=O)(=O)N3CCCCCC3)ccc21,9%[46.1 µM],x,0%[46.1 µM],-3%,3%
CCOCCCNC(=O)c1cn(CC)c2ccc(S(=O)(=O)N(C)C3CCCCC3)cc2c1=O,x,-8%,x,x,x
COc1cc(CNCc2ccccn2)ccc1OCc1c(Cl)cccc1Cl,u,11µM*,u,-26%,-26%
Cc1cc(N2CCCC2)nc2ccc(NC(=S)NCCCOC(C)C)cc12,3%,u,u,x,x
Cc1ccc2c(c1)c1c(c(=O)n(-c3ccccc3)c(=O)n1CC(=O)N1CCCC1)n2C,10%[46.1 µM],x,x,5%,-3%
CCC(Sc1ncc(S(=O)(=O)c2ccc(C)cc2)c(=O)[nH]1)C(=O)Nc1cc(C)ccc1C (stereo unspecified),x,x,u,2%,1%
Cc1nn(Cc2c(F)c(F)c(F)c(F)c2F)c(C)c1NC(=O)c1cccc(COc2ccc(Cl)cc2)c1,2%,u,u,-11%,-27%
CC(=O)OC1CCC23C(=O)OC45CCC(C6=CC(=O)OC6)C4(C)CCC2C5CCC3(O)C1 (stereo unspecified),x,x,x,1.8µM*,1.3µM*
Cc1ccc2nc(-c3ccc(NC(=O)Cc4cccs4)cc3)[nH]c2c1,u,11µM*,-21%,u,13µM*
